The experiment concerns the target Tyrosyl-DNA phosphodiesterase 1 (Homo sapiens) (UniProt Q9NUW8). Nature of the experiment: Confirmation Assay for Inhibitors of Tyrosyl-DNA Phosphodiesterase (TDP1) (AID 489007). Also: nearly all actives have a fitted effect of over 40% in size. Particulars: recombinant human TDP1 enzymatic activity, dose-response. A digest of the protocol:
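Recombinant E. coli-expressed Tdp1 (1 nM final) was preincubated with compounds 15 min at room temperature, then reacted 5 min with 15 nM 5'-biotin/3'-phosphotyrosine-FITC DNA substrate; cleavage read as loss of AlphaScreen signal (10 ug/ml beads, 10 min).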

SMILES strings stand for the structures. Records with an inconclusive call do not appear. A number with no mark means an inactive call. Active and inactive are the calls of the source. Calls follow the shape of the dose curve; as a rule, active = well fitted inhibition curve with a large enough effect; inconclusive = small, poorly fitted or top-dose-only effect; inactive = flat fitted curve, though single readings scatter.
Potency is read from the fitted curve at half-maximal effect.

Tyrosyl-DNA phosphodiesterase 1 (Homo sapiens), sequence (Q9NUW8 whole entry, looked up): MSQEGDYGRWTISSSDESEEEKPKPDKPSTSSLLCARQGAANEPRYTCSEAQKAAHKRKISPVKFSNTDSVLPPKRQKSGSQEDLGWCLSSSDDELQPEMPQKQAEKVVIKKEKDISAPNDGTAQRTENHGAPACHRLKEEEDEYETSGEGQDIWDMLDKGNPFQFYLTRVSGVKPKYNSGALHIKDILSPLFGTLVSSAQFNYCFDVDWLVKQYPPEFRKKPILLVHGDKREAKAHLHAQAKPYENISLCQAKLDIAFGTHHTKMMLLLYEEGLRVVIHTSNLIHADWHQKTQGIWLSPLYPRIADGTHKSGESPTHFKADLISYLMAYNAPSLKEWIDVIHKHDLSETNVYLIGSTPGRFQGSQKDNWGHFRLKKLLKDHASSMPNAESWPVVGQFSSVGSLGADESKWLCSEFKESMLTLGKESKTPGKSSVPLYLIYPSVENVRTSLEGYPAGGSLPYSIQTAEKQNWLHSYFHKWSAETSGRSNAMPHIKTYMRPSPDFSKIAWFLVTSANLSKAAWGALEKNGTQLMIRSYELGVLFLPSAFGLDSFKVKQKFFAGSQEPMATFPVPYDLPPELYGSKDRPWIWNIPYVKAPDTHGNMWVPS

As for `Cc1nnc(NC(=O)CSc2ccc(-c3ccco3)nn2)s1`, the Potency is 14.1 µM (active).

Take `Cc1ccc(-c2nc3c(c(SCC(=O)Nc4cccc(C(=O)O)c4)n2)Cc2cccc(C)c2O3)cc1`: the Potency is 4.08 µM (active).

Source of the values: PubChem BioAssay (NCATS).
